Screening results as filed in PubChem BioAssay.
Only some compounds are listed: those with a hit (about 2.4% of all), similar ones and a draw of the others.
CHRM1 agonist: agonists of human M1 muscarinic receptor | P11229 | CHO-K1 hM1, Fluo-8 calcium fluorescence, agonist mode; 0% DMSO, 100% acetylcholine EC100 | activation, % at 3 µM | actives 0.33% (n = 360,000) | AID 588814;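 active = activation above the run's mean compound activation plus 3 SD, cut at about 16% in these data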;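 note: peak over basal fluorescence ratio within a 140 s kinetic read after compound addition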
Target sequence (P11229 whole entry, looked up): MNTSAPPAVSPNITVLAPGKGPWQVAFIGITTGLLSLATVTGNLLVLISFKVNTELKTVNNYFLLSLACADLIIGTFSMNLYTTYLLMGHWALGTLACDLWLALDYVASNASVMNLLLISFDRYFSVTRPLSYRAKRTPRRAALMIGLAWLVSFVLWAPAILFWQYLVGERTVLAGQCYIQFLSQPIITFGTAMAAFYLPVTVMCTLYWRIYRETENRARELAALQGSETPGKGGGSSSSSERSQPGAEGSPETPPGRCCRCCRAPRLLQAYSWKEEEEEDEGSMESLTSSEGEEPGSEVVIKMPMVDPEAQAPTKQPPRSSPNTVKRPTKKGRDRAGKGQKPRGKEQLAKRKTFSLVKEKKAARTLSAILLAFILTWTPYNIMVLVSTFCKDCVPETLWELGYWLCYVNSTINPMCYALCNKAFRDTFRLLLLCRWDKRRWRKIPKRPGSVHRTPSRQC
CHRM1 antagonist: antagonists of human M1 muscarinic receptor; inhibition, % at 3 µM; CHO-K1 hM1, Fluo-8 calcium fluorescence, ACh EC80 antagonist; P11229; AID 588852; actives 1.3% (n = 360,000);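 active = percent inhibition above its own plate's cutoff, namely the mean of that plate's compound wells plus 3 SD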;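 note: peak over basal fluorescence ratio during 140 s after agonist addition; 0% = ACh EC80 plus DMSO and 100% = DMSO alone without agonist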
CHO-K1 Ca ag: nonselective activator or artifact in parental CHO-K1 cells | Fluo-8 calcium fluorescence; scaled to maximal ATP response, vehicle zero | activation, % at 3 µM | AID 602248 | actives 0.48% (n = 360,000); in the data active = activation above about 15%;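 note: untransfected CHO-K1 host cells lacking M1 receptor as counterscreen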
CHO-K1 Ca antag: counter-screen for M1 antagonists: effect in parental CHO-K1 cells; ATP-induced calcium, Fluo-8 fluorescence; actives 0.6% (n = 360,000); inhibition, % at 3 µM;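 active = inhibition above a per-plate cutoff, the plate's mean sample inhibition plus 3 SD, cut at about 24% in these data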;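 note: 0% = DMSO plus EC80 ATP and 100% = DMSO alone without ATP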
M1 PAM parental: counter-screen for M1 PAMs: effect in parental CHO-K1 cells; ATP EC20, Fluo-8 calcium fluorescence; 0% at ATP EC20, 100% at ATP max; activation, % at 3 µM; actives 0.02% (n = 360,000);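 active = activation above the run cutoff, the mean activation of all test compounds plus 3 SD, cut at about 40% in these data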;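 note: peak over basal fluorescence ratio in a 140 s read after ATP addition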
CHRM1 PAM: positive allosteric modulators of human M1 muscarinic receptor | actives 0.088% (n = 360,000) | activation, % at 3 µM | CHO-K1 hM1, Fluo-8 calcium fluorescence, ACh EC20; 0% = ACh EC20, 100% = maximal ACh; in the data active = activation above about 19%, passing the limit was not always enough
Active calls of the source: *.

SMILES	CHRM1 agonist	CHRM1 antagonist	CHO-K1 Ca ag	CHO-K1 Ca antag	M1 PAM parental	CHRM1 PAM
COCCn1nnnc1C(c1cccc(OC)c1OC)N1CCN(C(=O)c2ccco2)CC1 (stereo not given)	-2	-2	0	-11	4	7
Cc1nn(Cc2ccccc2)c(Cl)c1/C=C/C(=O)OCC(=O)NC(C)C(C)C (stereo not given)	-5	-13	1	-14	15	5
CN(C)Cc1cc(C(F)(F)F)ccc1C(O)(c1ccccc1)c1ccccc1	-7	101*	0	8	-23	-31
CN1CCN(C(=O)Nc2cccc(-c3ccccc3)c2)CC1	-8	31*	0	-4	2	-16
Fc1cccc(Cc2noc(CN3CCC(c4ccncc4)CC3)n2)c1	-6	7	3	8	-4	-5
Cc1cccc(Cl)c1OCCCN1CCOCC1	-3	32*	0	-8	6	3
CC(C)(C)NC(=S)NNC(=O)[C@H]1C[C@@H]1c1ccccc1	-3	11	2	-7	16	2
Cc1ccccc1Cn1c(=N)n(CC(=O)c2ccco2)c2ccccc21	-3	-1	1	0	2	2
O=C(Nc1ccccc1)Nc1cccc(Cl)c1	-2	27	15	8	5	-14
O=C(Nc1ccncc1)c1cc2ccccc2cc1O	4	2	16*	-8	5	-4
COc1ccc(/C=N/n2nnnc2N)c(OC)c1	-8	38*	0	8	2	-8
Cn1c(SCc2ccccc2Cl)nnc1-c1cnccn1	-6	1	0	24*	-6	2
O=C(O)Cc1ccc(N2N=C(c3ccccc3)CC2=O)cc1	0	-14	0	16	-1	16
CCOc1ccc(Br)cc1S(=O)(=O)Nc1cccc(S(=O)(=O)Nc2ccccc2C(=O)O)c1	-3	-2	-1	-8	-4	5
O=C(NCc1ccccc1Cl)C1CCN(c2cnccn2)CC1	-4	-13	0	-7	16	6
CC(CC(=O)N(C)c1c(N)n(Cc2ccccc2)c(=O)[nH]c1=O)c1ccccc1 (stereo not given)	-1	28*	0	14	-26	-10
C=CCNC(=S)Nc1ccc(Cl)cc1F	-4	7	16*	8	8	1
O=C(Nc1ccc(N2CCN(C(=O)c3ccco3)CC2)c(Cl)c1)c1cc2ccccc2o1	1	37*	6	8	16	-11
COc1ccccc1-c1cc(NC=O)c2ncc(-c3cccc(C(F)(F)F)c3)n2c1	5	-24	0	-7	-7	31*
Clc1ccccc1OCc1nnc(-c2ccccc2Br)o1	-4	-23	0	9	-4	1
O=C1COc2ccc(C(=O)COC(=O)c3cc(S(=O)(=O)N4CCOCC4)ccc3F)cc2N1	-3	2	8	-15	19	-1
O=C(Cc1ccc(S(=O)(=O)N2CCOCC2)s1)N1CCN(c2cccc(C(F)(F)F)c2)CC1	2	38*	18*	19	-5	-12
CCN(CC)C(=O)N1c2ccccc2Sc2ccccc21	-8	-7	0	-14	3	2
CCOc1ccc(OCC)c(Nc2cc(C)nc3nc(C)nn23)c1	1	-13	0	34*	-11	10
O=S(=O)(Nc1ccc(-c2csc(-c3ccccc3)n2)cc1)c1ccc(F)cc1	-4	-12	1	-17	15	7
C=CCn1c(-c2ccc(S(=O)(=O)N3CCOCC3)cc2)csc1=Nc1ccccc1	-1	19	6	8	17	-5
CC(C)CNc1ncnc2c1ncn2[C@H]1CN(Cc2ccc(C(=O)O)cc2)C[C@@H](CO)O1	-4	-17	1	-16	21	13
CCC[C@@H](NS(=O)(=O)c1ccc(C)cc1)C(=O)Oc1ccc2c3c(c(=O)oc2c1)CCC3	2	38*	12	7	12	-25
